Here are results for 9 compounds from PubChem BioAssay (NCI).

The panel holds about 79,000 compounds, 15% with a hit somewhere; the sample as a whole holds those more often. Unmarked numbers belong to inactive results. Activity calls are given as the source filed them. Cut-off read from the data, not from the text of the source: active = growth inhibition above about 70%; inactive = the rest.

The nature of experiment [1]: NCI Yeast Anticancer Drug Screen. Data for the rad50 strain (AID 155).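 Note: 0% = growth of vehicle-only cultures of the same strain.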 The settings on record: S. cerevisiae rad50 strain growth inhibition, hits give high values. The gist of the method: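 A DNA repair-deficient yeast mutant serves as the test organism; compound-induced growth inhibition is calculated against vehicle-treated cells.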
Experiment [2] can be described thus: NCI Yeast Anticancer Drug Screen. Data for the mec2-1 strain (AID 157). The settings on record: S. cerevisiae mec2-1 strain, hits give high values. The procedure, abridged: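 Compounds were applied to mec2-1 yeast cells. Their growth was then compared with that of vehicle-treated cultures to give growth inhibition.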
Experiment [3] in a line: NCI Yeast Anticancer Drug Screen. Data for the sgs1 mgt1 strain (AID 161).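 Note: 0% = growth of cultures given vehicle only.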 The conditions noted are these: S. cerevisiae sgs1 mgt1 strain, hits give high values. The procedure, abridged:
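Growth of a repair-deficient yeast mutant was monitored after compound treatment and expressed as inhibition relative to vehicle-treated cultures.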

Experiment [4] is described as follows: NCI Yeast Anticancer Drug Screen. Data for the cln2 rad14 strain (AID 165).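 Note: 0% = growth equal to vehicle treated cultures.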 The settings on record: S. cerevisiae cln2 rad14 strain, hits give high values. The gist of the method: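 Strain: cln2 rad14 yeast, altered in cell cycle control and DNA damage repair. Read-out: growth inhibition vs vehicle.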
Experiment [5] can be described thus: NCI Yeast Anticancer Drug Screen. Data for the bub3 strain (AID 167). The settings on record: S. cerevisiae bub3 mutant strain, hits give high values. The procedure, abridged:
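Inhibition values come from growth of compound-treated mutant yeast normalised to vehicle-treated controls.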

Experiment [6] in a line: NCI Yeast Anticancer Drug Screen. Data for the mlh1 rad18 strain (AID 175). The settings on record: S. cerevisiae mlh1 rad18 strain growth inhibition, hits give high values. The gist of the method: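 A repair-deficient yeast strain is exposed to test compound, and growth is scored relative to vehicle-treated controls.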
Setting [7] is: at 5.0 µM (retest, dose inferred, filed as 0.5).
Where [8] appears, read: at 50.0 µM (retest, dose inferred, filed as 5.0).

For `O=c1c(-c2ccccc2)c1-c1ccccc1`, the growth inhibition in experiment [1] (setting [7]) is 7%; in experiment [1] (setting [8]) it was 92% (active); in experiment [1] (at 50.0 µM) it was 98.7% (active); in experiment [2] (setting [7]) it was 4%; in experiment [2] (setting [8]), 95% (active); in experiment [2] (at 50.0 µM), 99.3% (active). Also, the growth inhibition is 8% in experiment [3] (setting [7]); 90% (active) in experiment [3] (setting [8]); 98.9% (active) in experiment [3] (at 50.0 µM); -2% in experiment [4] (setting [7]); 96% (active) in experiment [4] (setting [8]); 97.6% (active) in experiment [4] (at 50.0 µM). Also, the growth inhibition in experiment [5] (setting [7]) is 5%; in experiment [5] (setting [8]), 91% (active); in experiment [5] (at 50.0 µM), 99.2% (active); in experiment [6] (setting [7]), 1%; in experiment [6] (setting [8]), 96% (active); in experiment [6] (at 50.0 µM) it was 99% (active).

`CC1(C)[C@H]2CC[C@]1(C)[C@H](OC(=O)NNC(=O)O[C@@H]1C[C@@H]3CC[C@@]1(C)C3(C)C)C2`: the growth inhibition in experiment [1] (setting [7]) is 33%; in experiment [1] (setting [8]), 74% (active); in experiment [1] (at 50.0 µM) it was 11.3%; in experiment [2] (setting [7]), 37%; in experiment [2] (setting [8]) it was 59%; in experiment [2] (at 50.0 µM), 22.4%. Also, the growth inhibition was 26% in experiment [3] (setting [7]); 35% in experiment [3] (setting [8]); 53% in experiment [3] (at 50.0 µM); 30% in experiment [4] (setting [7]); 38% in experiment [4] (setting [8]); 47.4% in experiment [4] (at 50.0 µM). Besides, the growth inhibition was 35% in experiment [5] (setting [7]); 51% in experiment [5] (setting [8]); 67.2% in experiment [5] (at 50.0 µM); 38% in experiment [6] (setting [7]); 68% in experiment [6] (setting [8]); -16% in experiment [6] (at 50.0 µM).

With `Nc1cc(Cl)ccc1S`, the growth inhibition was 79% (active) in experiment [1] (setting [7]); 48% in experiment [1] (setting [8]); 99.5% (active) in experiment [1] (at 50.0 µM); 99% (active) in experiment [2] (setting [7]); 89% (active) in experiment [2] (setting [8]); 99.5% (active) in experiment [2] (at 50.0 µM). In addition, the growth inhibition was 83% (active) in experiment [3] (setting [7]); 47% in experiment [3] (setting [8]); 99.5% (active) in experiment [3] (at 50.0 µM); 25% in experiment [4] (setting [7]); 53% in experiment [4] (setting [8]); 99% (active) in experiment [4] (at 50.0 µM). Besides, the growth inhibition in experiment [5] (setting [7]) was 31%; in experiment [5] (setting [8]), 91% (active); in experiment [5] (at 50.0 µM), 99.3% (active); in experiment [6] (setting [7]), 83% (active); in experiment [6] (setting [8]), 75% (active); in experiment [6] (at 50.0 µM), 99.5% (active).

`O=C(CCl)NC(=O)N(/N=C/c1ccco1)c1ccccc1`: the growth inhibition was -1% in experiment [1] (setting [7]); 52% in experiment [1] (setting [8]); 44.8% in experiment [1] (at 50.0 µM); 3% in experiment [2] (setting [7]); 60% in experiment [2] (setting [8]); 47% in experiment [2] (at 50.0 µM). For the same compound, the growth inhibition is -4% in experiment [3] (setting [7]); 38% in experiment [3] (setting [8]); 55.2% in experiment [3] (at 50.0 µM); 1% in experiment [4] (setting [7]); 24% in experiment [4] (setting [8]); -16.1% in experiment [4] (at 50.0 µM). Moreover, the growth inhibition in experiment [5] (setting [7]) was 3%; in experiment [5] (setting [8]), 83% (active); in experiment [5] (at 50.0 µM), 59.2%; in experiment [6] (setting [7]) it was 3%; in experiment [6] (setting [8]), 68%; in experiment [6] (at 50.0 µM), 58%.

In the case of `Nc1ccc(SC23CC4CC(CC(C4)C2)C3)cc1`, the growth inhibition in experiment [1] (setting [7]) was 1%; in experiment [1] (setting [8]), 74% (active); in experiment [1] (at 50.0 µM), 94.1% (active); in experiment [2] (setting [7]), 0%; in experiment [2] (setting [8]) it was 42%; in experiment [2] (at 50.0 µM), 94.4% (active). The growth inhibition in experiment [3] (setting [7]) is 9%; in experiment [3] (setting [8]), 78% (active); in experiment [3] (at 50.0 µM), 96% (active); in experiment [4] (setting [7]), -69%; in experiment [4] (setting [8]) it was 61%; in experiment [4] (at 50.0 µM), 95.1% (active). The growth inhibition was 40% in experiment [5] (setting [7]); 33% in experiment [5] (setting [8]); 95.7% (active) in experiment [5] (at 50.0 µM); 10% in experiment [6] (setting [7]); 91% (active) in experiment [6] (setting [8]); 89.2% (active) in experiment [6] (at 50.0 µM).

Consider `c1ccc2c(c1)N=c1ccccc1=P21c2ccccc2Nc2ccccc21`, for which the growth inhibition in experiment [1] (setting [7]) is 89% (active); in experiment [1] (setting [8]), 99% (active); in experiment [1] (at 50.0 µM), 87.3% (active); in experiment [2] (setting [7]) it was 93% (active); in experiment [2] (setting [8]) it was 99% (active); in experiment [2] (at 50.0 µM), 90.9% (active). Also, the growth inhibition in experiment [3] (setting [7]) was 84% (active); in experiment [3] (setting [8]) it was 99% (active); in experiment [3] (at 50.0 µM) it was 87.8% (active); in experiment [4] (setting [7]) it was 85% (active); in experiment [4] (setting [8]), 99% (active); in experiment [4] (at 50.0 µM), 89.5% (active). Moreover, the growth inhibition was 97% (active) in experiment [5] (setting [7]); 99% (active) in experiment [5] (setting [8]); 89.8% (active) in experiment [5] (at 50.0 µM); 92% (active) in experiment [6] (setting [7]); 99% (active) in experiment [6] (setting [8]); 83.2% (active) in experiment [6] (at 50.0 µM).

In the case of `O=S(c1ccccc1)c1c(Cl)c(Cl)nc(Cl)c1Cl` (configuration not stated), the growth inhibition in experiment [1] (setting [7]) is 97% (active); in experiment [1] (setting [8]), 99% (active); in experiment [1] (at 50.0 µM), 99.2% (active); in experiment [2] (setting [7]) it was 99% (active); in experiment [2] (setting [8]) it was 99% (active); in experiment [2] (at 50.0 µM) it was 99.6% (active). For the same compound, the growth inhibition in experiment [3] (setting [7]) is 99% (active); in experiment [3] (setting [8]), 99% (active); in experiment [3] (at 50.0 µM), 99.5% (active); in experiment [4] (setting [7]), 95% (active); in experiment [4] (setting [8]) it was 99% (active); in experiment [4] (at 50.0 µM), 99.6% (active). The growth inhibition was 98% (active) in experiment [5] (setting [7]); 99% (active) in experiment [5] (setting [8]); 99.5% (active) in experiment [5] (at 50.0 µM); 99% (active) in experiment [6] (setting [7]); 99% (active) in experiment [6] (setting [8]); 99.5% (active) in experiment [6] (at 50.0 µM).

In the case of `Cc1nc(Nc2ccccc2)sc1C(=O)NNc1ccc([N+](=O)[O-])cc1[N+](=O)[O-]`, the growth inhibition in experiment [1] (setting [7]) was 19%; in experiment [1] (setting [8]), 19%; in experiment [1] (at 50.0 µM), 12.6%; in experiment [2] (setting [7]), 7%; in experiment [2] (setting [8]), 7%; in experiment [2] (at 50.0 µM), 40.2%. For the same compound, the growth inhibition is -6% in experiment [3] (setting [7]); -6% in experiment [3] (setting [8]); 60.8% in experiment [3] (at 50.0 µM); 14% in experiment [4] (setting [7]); 14% in experiment [4] (setting [8]); 28.4% in experiment [4] (at 50.0 µM). Also, the growth inhibition in experiment [5] (setting [7]) is 15%; in experiment [5] (setting [8]), 15%; in experiment [5] (at 50.0 µM), 43%; in experiment [6] (setting [7]), 20%; in experiment [6] (setting [8]) it was 20%; in experiment [6] (at 50.0 µM), 66.2%.

For the compound `Cc1c(O)ccc2c1OCC(c1ccc(Cl)cc1)C2` (configuration not stated), the growth inhibition is -19% in experiment [1] (setting [7]); 72% (active) in experiment [1] (setting [8]); 87.9% (active) in experiment [1] (at 50.0 µM); 0% in experiment [2] (setting [7]); 13% in experiment [2] (setting [8]); 70.2% (active) in experiment [2] (at 50.0 µM). In addition, the growth inhibition in experiment [3] (setting [7]) was -7%; in experiment [3] (setting [8]), 21%; in experiment [3] (at 50.0 µM), 72.8% (active); in experiment [4] (setting [7]) it was 10%; in experiment [4] (setting [8]), 39%; in experiment [4] (at 50.0 µM) it was 78.5% (active). In addition, the growth inhibition in experiment [5] (setting [7]) is 32%; in experiment [5] (setting [8]), 85% (active); in experiment [5] (at 50.0 µM), 92.9% (active); in experiment [6] (setting [7]), -10%; in experiment [6] (setting [8]), 43%; in experiment [6] (at 50.0 µM), 94.2% (active).
